A short description of assay [1]: Quantitative highthroughput screen to assess conditional lethalithy of NOMO1 cells grown in RPMI1640 with untreated serum (RPMI+s) (AID 1963876). Further: nearly all actives have a fitted effect of over 35% in size. Further: potency means the concentration at half of the fitted maximal effect.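 On viability: 100% = DMSO wells and 0% = empty wells without cells.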 The method in brief:
(§1)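 Each medium arm—HPLM with 10% dialyzed FBS, or RPMI1640 with 5 mM glucose and 10% untreated or dialyzed FBS—was screened against an 11-point, 3-fold compound titration for 48 h at 37 °C, with CellTiter-Glo luminescence as endpoint.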

Assay [2] can be described thus: Quantitative highthroughput screen to assess conditional lethalithy of P12 Ichikawa cells grown in Human Plasma-Like Medium with dialyzed fetal bovine serum (HPLM+ds) (AID 1963879). Further: nearly all actives have a fitted effect of over 35% in size. Further: potency means the concentration at half of the fitted maximal effect. On viability: series mostly up to about 46 µM. To be noted: Potency: viability. The method in brief: as §1
Assay [3] is described as follows: Quantitative highthroughput screen to assess conditional lethalithy of P12 Ichikawa cells grown in RPMI1640 with untreated serum (RPMI+s) (AID 1963881). Further: nearly all actives have a fitted effect of over 35% in size. Further: potency means the concentration at half of the fitted maximal effect.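 On viability: series mostly up to about 46 µM; 100% = DMSO wells and 0% = empty wells without cells.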 To be noted: Potency: viability. The method in brief: as §1
Assay [4] in a line: Quantitative highthroughput screen to assess conditional lethalithy of NOMO1 cells grown in Human Plasma-Like Medium with dialyzed fetal bovine serum (HPLM+ds) (AID 1963878). Further: nearly all actives have a fitted effect of over 35% in size. Further: potency means the concentration at half of the fitted maximal effect.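 On viability: 100% = DMSO wells and 0% = empty wells on each plate.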 The method in brief: as §1
Assay [5] can be described thus: Quantitative highthroughput screen to assess conditional lethalithy of P12 Ichikawa cells grown in RPMI1640 with dialyzed fetal bovine serum (RPMI+ds) (AID 1963880). To be noted: Potency: P12-Ichikawa viability. The method in brief:
as §1

Assay [6] in a line: Quantitative highthroughput screen to assess conditional lethalithy of SEM cells grown in Human Plasma-Like Medium with dialyzed fetal bovine serum (HPLM+ds) (AID 1963882). Further: nearly all actives have a fitted effect of over 35% in size. Further: potency means the concentration at half of the fitted maximal effect. On viability: series mostly up to about 46 µM. The method in brief: as §1
The nature of assay [7]: Quantitative highthroughput screen to assess conditional lethalithy of SEM cells grown in RPMI1640 with unreated serum (RPMI+s) (AID 1963883). Further: nearly all actives have a fitted effect of over 35% in size. Further: potency means the concentration at half of the fitted maximal effect.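 On viability: 100% = DMSO wells and 0% = empty wells without cells.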 The method in brief: as §1
A short description of assay [8]: Quantitative highthroughput screen to assess conditional lethalithy of SEM cells grown in RPMI1640 with dialyzed fetal bovine serum (RPMI+ds) (AID 1963884). Further: nearly all actives have a fitted effect of over 35% in size. Further: potency means the concentration at half of the fitted maximal effect.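 On viability: series mostly up to about 46 µM; 100% = DMSO control wells and 0% = empty wells without cells.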 In outline: as §1
Assay [9] is described as follows: Cellular viability qHTS for adrenocortical cancer (ACC) cell line SW-13 (AID 1963989). Further: nearly all actives have a fitted effect of over 65% in size. Further: potency means the concentration at half of the fitted maximal effect.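 On activity (max response): cells grown in serum-free medium with ITS supplement; on the % scale 0 is the no-effect control and ±100 the full control effect.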 As to conditions: SW-13 ACC cells viability, CellTiter-Glo, 48 h; activity (max response): hits give low values. The method in brief:
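SW-13 cells in ITS-supplemented serum-free DMEM were plated overnight, then exposed for 48 h at 37C to compound titrations (up to 46 uM final). Viability was read by CellTiter-Glo luminescence; four-parameter logistic fits gave IC50 and efficacy.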
Background: In qHTS, concentration-response curves come from the screen itself.

Assay [10] can be described thus: Cellular viability qHTS for adrenocortical cancer (ACC) cell line NCI-H295R (AID 1963990). Further: nearly all actives have a fitted effect of over 60% in size. Further: potency means the concentration at half of the fitted maximal effect. In outline: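 Luminescent ATP read-out (CellTiter-Glo, 20 min RT) after 48 h drug exposure of NCI-H295R cells; a titration up to 46 uM final. Data normalized to doxorubicin (100% inhibition) and DMSO (0%); 4-parameter fit gives IC50, max response.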
Assay [11] is described as follows: Quantitative highthroughput screen to assess conditional lethalithy of NOMO1 cells grown in RPMI1640 with dialyzed fetal bovine serum (RPMI+ds) (AID 1963877).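 Further: series mostly up to about 46 µM; 100% = DMSO control wells and 0% = empty wells; nearly all actives have a fitted effect of over 30% in size.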 In outline: as §1
A short description of assay [12]: Viability qHTS for spleen associated tyrosine kinase inhibitor (SYKi) drug resistant MV4-11 cells (AID 1963824). Further: nearly all actives have a fitted effect of over 35% in size. Further: potency means the concentration at half of the fitted maximal effect. In outline: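 SYK inhibitor-resistant MV4-11 AML cells, 500 per well, added to predispensed compounds and incubated 72 hr at 37 C, 5% CO2. Viability measured by CellTiter-Glo luminescence after 10 min at room temperature.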

Structures are written as SMILES. Results filed as inconclusive are left out. Values without a mark were called inactive. Activity calls are given as the source filed them. The call rests on the fitted dose curve; in most records, active means well fitted curve in the direction sought with a large enough effect; inconclusive means small, poorly fitted or top-dose-only effect, or another doubt; inactive means no such curve, though single readings can be large; an effect the other way counts as inactive or inconclusive.

Consider 23 compounds from PubChem BioAssay (NCATS).

For the compound `CC(=O)O[C@@]12CO[C@H]1C[C@H](O)[C@@]1(C)C(=O)[C@H](O)C3=C(C)[C@@H](O)C[C@@](O)([C@@H](OC(=O)c4ccccc4)[C@@H]21)C3(C)C`, the figures for the Potency in [1], in assay [2] and in [3] were 14800 nM (active), 10500 nM (active) and 9350 nM (active), respectively.

In the case of `CC(C)(O)C=CC(=O)[C@](C)(O)[C@H]1[C@H](O)C[C@]2(C)[C@@H]3CC=C4[C@@H](C=C(O)C(=O)C4(C)C)[C@]3(C)C(=O)C[C@@]12C`, the Potency in [1] is 187 nM (active); in [4] it was 209 nM (active); in assay [2] it was 166 nM (active); in assay [3] it was 148 nM (active).

As to `COC1(CS(=O)c2ccccc2)CCN(CCc2c[nH]c3ccc(F)cc23)CC1` (stereo unspecified), the Potency result in assay [1], in assay [2], in assay [5], in assay [3], in [6] and in assay [7] was “inactive” each time. Besides, the Potency entry in assay [8] and in [10] was “inactive” in each case. The Potency in assay [4] was 26400 nM (active). The activity (max response) in assay [9] is -19.4%.

In the case of `C[C@]12CC[C@H](O)CC1=CC[C@H]1[C@H]3CCC(=O)[C@@]3(C)CC[C@@H]12`, the Potency entry in [1], in [11], in [4], in assay [2], in [5] and in [3] was “inactive” throughout. Further, in [6], the Potency entry was “inactive”.

On to `CC(=Cc1csc(C)n1)[C@@H]1C[C@H]2O[C@]2(C)CCC[C@H](C)[C@@H](O)[C@@H](C)C(=O)C(C)(C)[C@@H](O)CC(=O)O1`, for which the Potency result in [1], in [4], in assay [2], in assay [5], in assay [3] and in assay [7] was “inactive” each time.

Regarding `CCc1c(C(=O)C(N)=O)c2c(OCC(=O)O)cccc2n1Cc1ccccc1`, the Potency result in assay [1], in assay [11], in [4], in [2], in assay [3] and in [7] was “inactive” throughout. Also, the Potency result in [10] is “inactive”. The activity (max response) in assay [9] is -1.25%.

As for `C[C@]12Cc3nonc3C[C@@H]1CC[C@@H]1[C@@H]2CC[C@@]2(C)[C@H]1CC[C@]2(C)O`, the Potency in assay [12] is 16800 nM (active); in assay [10] it was 23100 nM (active).

Take `O=[N+]([O-])c1ncc[nH]1`: the Potency result in [1], in assay [11] and in assay [3] was “inactive” throughout.

Take `C[C@@H]1[C@@H](CC(C[C@H]2O[C@@H]3O[C@]4(C)CC[C@@H]5[C@H](C)CC[C@@H]([C@H]2C)[C@@]35OO4)C[S+](=O)([O-])c2ccc(COC(=O)N(C)C)cc2)O[C@@H]2O[C@]3(C)CC[C@H]4[C@H](C)CC[C@@H]1[C@@]24OO3` (stereo partly specified): the Potency in assay [1] was 833 nM (active); in assay [4] it was 418 nM (active); in assay [7], 418 nM (active).

Take `CC(C)[C@]12O[C@@H]1[C@@H]1O[C@]13[C@]1(O[C@H]1C[C@@H]1C4=C(CC[C@@]13C)C(=O)OC4)[C@H]2O`: the Potency was 1.2 nM (active) in assay [1]; 1.2 nM (active) in assay [4]; 1.5 nM (active) in assay [3]; 1.2 nM (active) in assay [6]; 1.2 nM (active) in assay [8].

Turning to `N#Cc1nn(-c2c(Cl)cc(C(F)(F)F)cc2Cl)c(N)c1S(=O)C(F)(F)F` (stereo unspecified), the Potency was 10600 nM (active) in assay [12] and 2590 nM (active) in assay [10].

As for `C[C@@H]1[C@H](O)[C@@H](C)C=CC=CCCC=CC=CC=CC=C[C@H](O[C@H]2O[C@@H](C)[C@H](O)[C@@H](N)[C@@H]2O)CC2O[C@](O)(C[C@@H](O)[C@H](O)CC[C@@H](O)C[C@@H](O)C[C@@H](O)CC(=O)O[C@H]1C)C[C@H](O)[C@H]2C(=O)O`, the Potency result in assay [1], in assay [11], in assay [4], in assay [6] and in assay [7] was “inactive” each time.

On to `CC(N[C@H]1C[C@H]1c1ccccc1)c1ccc2c(c1)OCCO2` (stereo partly specified), for which the Potency result in assay [1], in [4], in [2], in assay [3], in assay [6] and in assay [7] was “inactive” each time.

On to `O=C1C=CC[C@@H]2[C@H]3CCCN4CCC[C@@H](CN12)[C@@H]34`, for which the Potency entry in assay [1], in assay [4], in assay [2], in assay [6], in assay [7] and in assay [8] was “inactive” throughout. The Potency result in [10] is “inactive”. The activity (max response) in assay [9] is -3.97%.

Take `C[C@H]1CCCC=CC2C[C@H](O)C[C@@H]2[C@H](O)C=CC(=O)O1` (stereo partly specified): in assay [1], the Potency entry was “inactive”.

On to `C[C@@H]1CC[C@@]2(OC1)O[C@H]1C[C@H]3[C@@H]4CC=C5C[C@@H](O[C@@H]6O[C@H](CO)[C@@H](O[C@@H]7O[C@@H](C)[C@H](O)[C@@H](O)[C@H]7O)[C@H](O)[C@H]6O[C@@H]6O[C@@H](C)[C@H](O)[C@@H](O)[C@H]6O)CC[C@]5(C)[C@H]4CC[C@]3(C)[C@H]1[C@@H]2C`, for which the values for the Potency in [12], in assay [9] and in assay [10] were 1660 nM (active), 3550 nM (active) and 2240 nM (active), respectively.

Turning to `c1ccc2c(c1)OCC(C1=NCCN1)O2` (stereo unspecified), the Potency entry in [12] was “inactive”. In [10], the Potency was 13000 nM (active).

For the compound `COc1cc(CCN)cc(OC)c1OC`, the Potency result in [12] and in [10] was “inactive” throughout.

`NC1CC1c1ccccc1` (stereo unspecified): the Potency entry in [1], in assay [11], in assay [5], in assay [3], in assay [6] and in assay [7] was “inactive” throughout.

In the case of `C=CCOC(Cn1ccnc1)c1ccc(Cl)cc1Cl` (stereo unspecified), the Potency in assay [12] was 9440 nM (active). Also, the Potency result in [10] was “inactive”.

Consider `O=C(NCC1CCOCC1)c1cnc(Nc2ccc(Cl)cc2Cl)nc1C(F)(F)F`, for which the Potency entry in [1], in assay [2], in assay [3], in [6], in [7] and in [8] was “inactive” in each case. Moreover, in assay [10], the Potency entry was “inactive”. The activity (max response) in assay [9] was -11.7%.

`Cc1ccccc1-n1c(Cn2ncc3c(N)ncnc32)nc2cccc(C)c2c1=O`: the Potency in assay [3] was 2640 nM (active). In [8], the Potency entry was “inactive”.

On to `O=C1CCC[C@@H]2[C@H]3CCCN4CCC[C@@H](CN12)[C@@H]34`, for which the Potency entry in assay [3], in assay [7] and in assay [8] was “inactive” throughout.
